High-throughput results deposited in PubChem by National Center for Advancing Translational Sciences (NCATS).
The list is not random: actives were taken first. Their share in the collection is about 3%.
VDR inhibitor: blocks the human vitamin D receptor | actives 0.93% (n = 400,000) | P11473 | VDR-SRC2-3 peptide fluorescence polarization, 2 h | Potency, µM, without a hit: max response, negative = inhibition, hits mostly inhibitors | AID 504847; also: % is scaled to controls: 0 for no effect and ±100 for the full control effect
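Measured by FP: displacement of SRC2-3 coactivator peptide from VDR by library compounds, following a two-hour ambient incubation.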
USP1-UAF1 inh: blocks the human USP1/UAF1 deubiquitinase complex; O94782; recombinant USP1/UAF1, Ub-Rhodamine cleavage fluorescence; Potency, µM (top dose mostly 57.1 µM), for inactives: at the highest dose activity change, negative = inhibition, actives largely listed as inhibitors; actives 0.23% (n = 390,000); AID 743255; also: % is scaled to controls: 0 for no effect and ±100 for the full control effect; nearly all actives have a fitted effect of over 60% in size
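USP1/UAF1 complex (1 nM) preincubated 15 min at room temperature with compound, then Ub-Rho substrate (150 nM final) added. Kinetic fluorescence at 480/540 nm over 6 reads at 60 s intervals; 50 mM HEPES pH 7.8, 0.5 mM EDTA, 0.1 mg/ml BSA, 1 mM TCEP, 0.01% Tween-20.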
TSG101-PTAP inh: blocks PTAP/TSG101 interaction to inhibit HIV-1 budding. Q99816. 340,000 tested, under 10 active. Fluorescence polarization, FITC-PTAP peptide / Tsg101 binding. AID 493005. Potency, µM (titrated, usually from 115 µM), without a hit: at the top dose activity change, negative = inhibition, hits mostly inhibitors; active = well fitted inhibition curve with a large enough effect in the main read-out, with a control signal flat, not every such curve was filed as active; inconclusive = small, poorly fitted or top-dose-only effect, or effect the other way, or a change in a side signal; inactive = no such curve, though single readings can be large or run the other way; also: % of control where 0% means no effect
Target sequence (Q99816 whole entry, looked up): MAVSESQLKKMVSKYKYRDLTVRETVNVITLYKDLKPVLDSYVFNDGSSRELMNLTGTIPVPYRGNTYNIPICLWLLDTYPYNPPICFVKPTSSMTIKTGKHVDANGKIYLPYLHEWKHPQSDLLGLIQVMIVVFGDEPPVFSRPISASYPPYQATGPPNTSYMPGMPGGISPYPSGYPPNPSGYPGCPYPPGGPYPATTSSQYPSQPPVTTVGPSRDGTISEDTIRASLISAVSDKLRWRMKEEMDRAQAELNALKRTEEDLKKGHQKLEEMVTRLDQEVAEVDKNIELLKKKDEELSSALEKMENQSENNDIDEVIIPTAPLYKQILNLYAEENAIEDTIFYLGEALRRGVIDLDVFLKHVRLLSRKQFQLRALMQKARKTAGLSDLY
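Fluorescence anisotropy tracks displacement of a FITC-tagged PTAP peptide (50 nM) from the Tsg101 binding domain (10 uM), following a 20 min room-temperature incubation at pH 7.5.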
KAT2A inh: GCN5L2 (KAT2A) acetyltransferase inhibition | Q92830 | GCN5L2 HAT assay, ThioGlo1 CoA-SH fluorescence | Potency, µM (highest dose often 58.9 µM), inactives show top-dose activity change, negative = inhibition, actives largely listed as inhibitors | actives 0.21% (n = 390,000) | AID 504327; also: % is scaled to controls: 0 for no effect and ±100 for the full control effect
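Compounds, pin-transferred from DMSO stocks, meet 20nM GCN5L2 for 15 min before the reaction begins with H3(1-25) peptide (75uM) and acetyl-CoA (70uM). Thiol-reactive ThioGlo1 reports CoA release over 20 min at room temperature.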
PLK1 PBD inh: blocks phosphopeptide binding to human PLK1 polo-box domain; actives 2.8% (n = 360,000); Potency, µM, for the others: max response, negative = inhibition, usual class: inhibitors; P53350; AID 720504; Plk1 PBD binding of FITC phosphopeptide, fluorescence polarization; also: series mostly up to about 57 µM; % is scaled to controls: 0 for no effect and ±100 for the full control effect; nearly all actives have a fitted effect of over 65% in size
* hit, by the source's call; ? = inconclusive; . = not tested or not shown; [ ] = dose if it differs, or a comment. Unless noted, calls follow the shape of the dose curve; as a rule, active = well fitted curve in the direction sought with a large enough effect; inconclusive = small, poorly fitted or top-dose-only effect, or another doubt; inactive = no such curve, though single readings can be large; an effect the other way counts as inactive or inconclusive. Potency is read from the fitted curve at half-maximal effect.

SMILES	VDR inhibitor	USP1-UAF1 inh	TSG101-PTAP inh	KAT2A inh	PLK1 PBD inh
CCOC(=O)C1=NN(C(C)=O)C2(CC(=O)N(c3cccc(C)c3)C2=O)C1 (stereo unspecified)	-23%	-18%	-1%	1%	27µM*
COC(=O)N1C(=O)[C@@](CC(C)C)(c2ccccc2)N1C(=O)OC	.	.	.	3%	.
COc1ccc(NC(=S)NCCN2CCC(C)CC2)cc1Cl	?	-9%	-1%	-5%	11µM*
Fc1cc(F)c(F)c(SCCc2ccncc2)c1F	50µM*	-8%	-7%	.	?
COc1ccccc1NC(=O)CCn1nc(-c2ccccc2)c2ccccc2c1=O	56µM*	-29%	.	-10%	.
C=CCOC(=O)C(=O)/C=C/c1csc2ccccc12	45µM*	-8%	-2%	-1%	?
CCCCCC/C(C)=C1/SC(=S)NC1=O	?	-14%	1%	-8%	24µM*
C=CCOc1ccc(/C=C/C(=O)OCC(=O)N(C)CC(=O)Nc2ccccc2Cl)cc1	-19%	?	-1%	-3%	1%
CNC(=S)NNC(=O)c1cccn(Cc2ccc(Cl)cc2Cl)c1=O	.	.	.	0.56µM*	.
Nc1nc2cc(S(=O)(=O)NC3=NCCCCC3)ccc2s1	?	-4%	-3%	-13%	21µM*
CCOc1c2ccc(C(=O)NCCc3cccs3)cc2nn1CC	-12%	-21%	-1%	-3%	-2%
COc1cc(C=c2c3ccccc3n3c2cc(-c2ccccc2)[n+]3C)cc(OC)c1OC	-18%	2.2µM*	0%	.	4.7µM*
Cc1ccc(S(=O)(=O)N2[C@@H](c3ccc(C#N)cc3)C(C(=O)O)=C[C@H]2CC2CCCC2)cc1	?	-21%	-11%	-9%	30µM*
COc1ccc(OC)c(CCNc2ncnc3onc(C)c23)c1	19%	-5%	.	-14%	.
CNc1ccc(Br)cc(C(=O)/C=C/c2ccc3c(c2)OCO3)c1=O	79µM*	?	-1%	0%	19µM*
N#C/C(=C/c1ccc(N2CCCCC2)o1)c1cccc(F)c1	40µM*	18µM*	1%	-12%	-9%
CC(C)NC(=O)C1C(c2ccccc2)=Nc2ccccc2N1C(=O)c1ccc(C(F)(F)F)cc1 (stereo unspecified)	.	.	.	.	-13%
CCOC(=O)/C(=C/C1=CC(=C/N(C)C)/C(=O)O1)C(C)=O	4%	32µM*	?	-7%	97%
CCN(CC(=O)Nc1ccccc1C(F)(F)F)C(=O)Cc1ccc2c(c1)CCC2	0%	-11%	-5%	-1%	0%
Cc1cc2nc3c(=O)n(C4CCCCC4)c(=O)[nH]c3nc2cc1N	?	?	?	-14%	3µM*
CN(C)c1ccc(/C=C2\C(=O)Nc3ccccc32)cc1	?	.	.	-25%	.
COc1cc(C(=O)OCC(=O)c2cc(C)n(C)c2C)cc(OC)c1OC	?	-6%	-6%	-9%	17µM*
COc1ccc(NC(=O)c2cccc(N3CCCS3(=O)=O)c2)cc1	9%	-22%	.	-14%	.
COC(=O)c1ccc(NS(=O)(=O)c2ccc3c(c2)n(C)c(=O)c(=O)n3C)cc1	-8%	-10%	.	-1%	.
COc1ccc2c(c1O)C(=O)c1ccccc1C2=O	.	.	.	2%	.
SMILES	VDR inhibitor	USP1-UAF1 inh	TSG101-PTAP inh	KAT2A inh	PLK1 PBD inh
Cc1c(C)c2cc(Cl)c(OC(C)C(=O)NCCN3CCOCC3)cc2oc1=O (stereo unspecified)	?	-3%	-3%	-17%	24µM*
Cc1[nH][nH]c(=O)c1C(c1c(C)[nH][nH]c1=O)c1cn(Cc2cccc3ccccc23)c2ccccc12	-21%	14µM*	-2%	-9%	7.5µM*
CCCc1nnc(NC(=O)Cc2coc3c(C)c(C)ccc23)s1	11%	16%	.	9%	.
CC(=O)c1cccc(N=Nc2c(-c3ccccc3)[nH]n(-c3ccccc3)c2=O)c1	-7%	?	2%	-5%	24µM*
C=C[C@@H](C1=CC(=O)C(OC)=C(OC)C1=O)c1ccccc1	4µM*	.	.	.	.
Cc1cc(C)c(S(=O)(=O)Nc2nnc(CC(C)C)s2)c(C)c1	-6%	-22%	-9%	1%	-7%
CS(=O)(=O)c1ccc(Cl)c(NC(=O)Cc2ccccc2F)c1	79µM*	-16%	2%	4%	27µM*
COc1ccc(N(C(C)C(=O)N/N=C/c2ccc(OC)c(OC)c2)S(C)(=O)=O)cc1 (stereo unspecified)	-28%	-16%	-3%	-8%	30µM*
COc1ccc(-c2nc(-c3ccccc3)ncc2S(C)(=O)=O)cc1	?	-14%	-1%	-30%	27µM*
O=C(NCc1ccco1)c1ccc(C(=O)NCc2ccco2)s1	-23%	-12%	-3%	-5%	11µM*
CC(=O)c1ccc(NC(=O)CCc2c(C)nn(-c3ccc(N4CCOCC4)nn3)c2C)cc1	?	-16%	-6%	-2%	21µM*
CCOc1cc(/C=C2\C(=O)N(c3cccc(C(F)(F)F)c3)C(=O)c3ccccc32)ccc1O	?	?	-13%	-26%	?
Fc1ccc(-c2nnc3sc(C4COc5ccccc5O4)nn23)cc1 (stereo unspecified)	19%	-4%	-6%	-3%	-8%
COc1cc(/C=C/c2[nH]c(=O)[nH]c(=O)c2[N+](=O)[O-])cc(OC)c1O	?	-24%	-1%	-12%	-2%
COc1ccc(N(C(=O)c2ccccc2)S(=O)(=O)c2cccs2)cc1	22µM*	-11%	-2%	-12%	19µM*
Cc1noc(C)c1-c1ccc2ncnc(NC3CC3)c2c1	-19%	.	.	-1%	.
CCOC(=O)C1CCN(C(=O)c2[nH]c3ccc(OC)cc3c2C)CC1	0%	0%	0%	-7%	5%
COc1ccc(/C=C2\SC(=S)N(NS(=O)(=O)c3ccc(C)cc3)C2=O)c(OC)c1	-14%	-24%	0%	-13%	?
Cc1cn(CC(=O)NCCc2ccccn2)c(=O)[nH]c1=O	-7%	-18%	-1%	.	21µM*
COC(=O)C1C(=O)C(C(=O)/C=C/c2ccccc2)C(=O)CC1(C)C (stereo unspecified)	-3%	-5%	-6%	7%	-10%
Cc1ccc(C(=O)COC(=O)CNC(=O)CNC(=O)c2ccc(C)cc2)cc1	-24%	-17%	0%	-6%	-4%
c1coc(-c2ccc3nncn3c2)c1	.	.	.	.	15µM*
C=CCN(CC=C)C(=O)C[n+]1ccc(C(N)=O)cc1	-7%	-23%	-6%	-1%	-2%
S=C(NCc1ccco1)Nc1ccc(N2CCOCC2)cc1	?	-6%	-5%	3%	27µM*
C[C@]12c3[nH]c4cc(-c5ccco5)ccc4c3CCN1C(=O)[C@@H](CC(=O)NCc1cccc(C(F)(F)F)c1)C[C@@H]2C(=O)N1CCCCC1	-17%	-17%	1%	-14%	-14%
